# Source: PubChem BioAssay (EPA / NIEHS)
# The source made the active and inactive calls. The calls were made as follows: active = hit-call score of the fitted dose curve at least 0.9, where 1 is the maximum; inactive = score below 0.9.
# Read-out: Macrophage colony-stimulating factor (MCSF), CSF1 (gene 1435)
# Experiment: BSK_LPS_MCSF: BioMAP Diversity Plus: LPS Assay for Macrophage colony-stimulating factor (MCSF) Biomarker Activity (AID 2283083)
# Settings: primary human HUVEC with PBMC; actives raise or lower the signal
# Experimental: BSK_LPS is a cell-based, multiplexed-readout assay that uses umbilical vein endothelium and peripheral blood mononuclear cells, a human vascular primary cell co-culture, with measurements taken at 24 hours after chemical dosing in a 96-well plate.BSK_LPS_MCSF is an assay component measured in the BSK_LPS assay. It measures M-CSF antibody related to regulation of gene expression using ELISA technology.Data from the assay component BSK_LPS_MCSF was analyzed into 1 assay endpoint. This assay endpoint, BSK_LPS_MCSF, was analyzed with bidirectional fitting relative to DMSO as the negative control and baseline of activity. Using a type of binding reporter, gain or loss-of-signal activity can be used to understand changes in the signaling as they relate to the gene CSF1. Furthermore, this assay endpoint can be referred to as a primary readout, because this assay has produced multiple assay endpoints where this one serves a signaling function. To generalize the intended target to other relatable targets, this assay endpoint is annotated to the cytokine intended target family, where the subfamily is colony stimulating factor.
# The levels of cell surface (or secreted, indicated by the prefix "s") biomarker endpoints were measured by ELISA. Overt cytotoxicity to cells in confluent adherent cultures (all systems other than the BT system) was assessed by measuring total protein levels using sulforhodamine B (SRB) staining in parallel cultures at the time of biomarker measurements, indicated as SRB endpoints. For proliferation assays for adherent cell types, individual cell types are cultured at sub-confluence and relative cell numbers quantified by SRB staining at time points optimized for each system (48 h: 3C and CASM3C systems; 72 h: BT and HDF3CGF systems; 96 h: SAg system). SRB was performed by staining cells with 0.1% SRB after fixation with 10% TCA and reading wells at 560 nm.Viability and proliferation of PBMC (T cells) was quantified by Alamar Blue reduction for the SAg and BT systems. For PBMC viability (referred to as PBMC Cytotoxicity within the assay endpoint names), cells were plated (75,000/well in a 96-well plate) and then chemical samples added for 1 h before addition of activators, SEB and TSST-1 (20 ng/mL final concentration each). Cells were incubated for 90 h. Then, Alamar Blue (20 uL/well) (Invitrogen, Cat DAL1100) was added for 6 h, and the plates were read with a fluorescence microplate reader at 546/580 nm (excitation/emission). For PBMC proliferation, cells were plated and activated as above but incubated for only 16 h prior to addition of Alamar Blue. Plates were read after 6 h.
Compound,outcome,AC50
CC1(C)CON(Cc2ccccc2Cl)C1=O,inactive,–
CC(C)N1C(=O)N(c2ccccc2)CSC1=NC(C)(C)C,–,18.9 µM (active)
CC(C)C1(C)N=C(c2ncccc2C(=O)O)NC1=O (stereo not given),inactive,–
CCCCC(C#N)(Cn1cncn1)c1ccc(Cl)cc1 (stereo not given),inactive,–
CCOc1nc(C(Cl)(Cl)Cl)ns1,inactive,–
COC(=O)N(C(=O)N1CO[C@@]2(C(=O)OC)Cc3cc(Cl)ccc3C2=N1)c1ccc(OC(F)(F)F)cc1,inactive,–
O=P(O)(O)CCCl,inactive,–
Nc1c(Cl)c(F)nc(OCC(=O)O)c1Cl,inactive,–
CCOc1cc(C(C)(C)C)ccc1C1COC(c2c(F)cccc2F)=N1 (stereo not given),–,20.9 µM (active)
Clc1nc(Cl)nc(Nc2ccccc2Cl)n1,inactive,–
CC(C)N1C(=O)c2ccccc2NS1(=O)=O,inactive,–
CNC(=O)Oc1cccc2ccccc12,–,20 µM (active)
Cc1cnc(C2=NC(C)(C(C)C)C(=O)N2)c(C(=O)O)c1 (stereo not given),inactive,–
COc1cc(OC)nc(NC(=O)NS(=O)(=O)c2ncccc2OCC(F)(F)F)n1,inactive,–
Cc1cc(C)nc(Nc2ccccc2)n1,inactive,–
Nc1cnn(-c2ccccc2)c(=O)c1Cl,inactive,–
Nc1c(Cl)c(Cl)nc(C(=O)O)c1Cl,inactive,–
CC(C)(C)C(=O)C(Oc1ccc(Cl)cc1)n1cncn1 (stereo not given),inactive,–
CCN(CC)C(=O)C(C)Oc1cccc2ccccc12 (stereo not given),–,0.274 µM (active)
CCNC(=O)NC(=O)C(C#N)=NOC,inactive,–

Compound,outcome,AC50
CSC(=O)c1c(C(F)F)nc(C(F)(F)F)c(C(=O)SC)c1CC(C)C,–,20 µM (active)
CCNP(=S)(OC)O/C(C)=C/C(=O)OC(C)C (stereo not given),inactive,–
CCCCOCN(C(=O)CCl)c1c(CC)cccc1CC,–,27 µM (active)
CC(C)NC(=O)N1CC(=O)N(c2cc(Cl)cc(Cl)c2)C1=O,inactive,–
O=C1C2CC=CCC2C(=O)N1SC(Cl)(Cl)Cl (stereo not given),–,29 µM (active)
CCCCC(O)(Cn1cncn1)c1ccc(Cl)cc1Cl (stereo not given),inactive,–
N#Cc1c(Cl)cccc1Cl,inactive,–
Cc1nc(N(C)C)nc(OC(=O)N(C)C)c1C,inactive,–
CC1(C)C(C=C(Cl)Cl)C1C(=O)OC(C#N)c1cccc(Oc2ccccc2)c1 (stereo not given),inactive,–
CCCC(=NOCC)C1=C(O)CC(CC(C)SCC)CC1=O (stereo not given),inactive,–
O=C(Nc1ccccc1-c1ccc(Cl)cc1)c1cccnc1Cl,inactive,–
CCN(CC)c1nc(C)cc(OP(=S)(OC)OC)n1,–,20 µM (active)
Clc1cccc(C(Cl)(Cl)Cl)n1,inactive,–
COCC(=O)N(c1c(C)cccc1C)C(C)C(=O)OC (stereo not given),inactive,–
Cc1ccc(N=CN(C)C=Nc2ccc(C)cc2C)c(C)c1,–,32.6 µM (active)
COCc1cnc(C2=NC(C)(C(C)C)C(=O)N2)c(C(=O)O)c1 (stereo not given),inactive,–
Cc1c(COC(=O)[C@@H]2[C@H](/C=C(\Cl)C(F)(F)F)C2(C)C)cccc1-c1ccccc1,–,3.53 µM (active)
CCC(C)n1c(=O)[nH]c(C)c(Br)c1=O (stereo not given),inactive,–
O=c1n(Cl)c(=O)n(Cl)c(=O)n1Cl,inactive,–
C=C(C)CN(CC)c1c([N+](=O)[O-])cc(C(F)(F)F)cc1[N+](=O)[O-],inactive,–
